Results published in PubChem BioAssay AID720704 (The Scripps Research Institute Molecular Screening Center, 2013).
The whole screen tested about 370,000 compounds, of which about 660 (0.18%) were called active. No stated cut-off is given here; in the data, active means inhibition above about 11%; inactive means the rest. The sample as a whole holds a higher share of actives than the screen did.

target: 1-phosphatidylinositol 4,5-bisphosphate phosphodiesterase beta-3 (Homo sapiens) (UniProt Q01970); experiment: human PLC-beta3 inhibitors, primary screen, biochemical, fluorescence (AID 720704); settings: Purified PLC-beta3, fluorogenic substrate, at 12.2 µM, hits give high values;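 further: 0% = median of compound wells on plate and 100% = full blocker control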
Sequence (Q01970 whole entry, looked up): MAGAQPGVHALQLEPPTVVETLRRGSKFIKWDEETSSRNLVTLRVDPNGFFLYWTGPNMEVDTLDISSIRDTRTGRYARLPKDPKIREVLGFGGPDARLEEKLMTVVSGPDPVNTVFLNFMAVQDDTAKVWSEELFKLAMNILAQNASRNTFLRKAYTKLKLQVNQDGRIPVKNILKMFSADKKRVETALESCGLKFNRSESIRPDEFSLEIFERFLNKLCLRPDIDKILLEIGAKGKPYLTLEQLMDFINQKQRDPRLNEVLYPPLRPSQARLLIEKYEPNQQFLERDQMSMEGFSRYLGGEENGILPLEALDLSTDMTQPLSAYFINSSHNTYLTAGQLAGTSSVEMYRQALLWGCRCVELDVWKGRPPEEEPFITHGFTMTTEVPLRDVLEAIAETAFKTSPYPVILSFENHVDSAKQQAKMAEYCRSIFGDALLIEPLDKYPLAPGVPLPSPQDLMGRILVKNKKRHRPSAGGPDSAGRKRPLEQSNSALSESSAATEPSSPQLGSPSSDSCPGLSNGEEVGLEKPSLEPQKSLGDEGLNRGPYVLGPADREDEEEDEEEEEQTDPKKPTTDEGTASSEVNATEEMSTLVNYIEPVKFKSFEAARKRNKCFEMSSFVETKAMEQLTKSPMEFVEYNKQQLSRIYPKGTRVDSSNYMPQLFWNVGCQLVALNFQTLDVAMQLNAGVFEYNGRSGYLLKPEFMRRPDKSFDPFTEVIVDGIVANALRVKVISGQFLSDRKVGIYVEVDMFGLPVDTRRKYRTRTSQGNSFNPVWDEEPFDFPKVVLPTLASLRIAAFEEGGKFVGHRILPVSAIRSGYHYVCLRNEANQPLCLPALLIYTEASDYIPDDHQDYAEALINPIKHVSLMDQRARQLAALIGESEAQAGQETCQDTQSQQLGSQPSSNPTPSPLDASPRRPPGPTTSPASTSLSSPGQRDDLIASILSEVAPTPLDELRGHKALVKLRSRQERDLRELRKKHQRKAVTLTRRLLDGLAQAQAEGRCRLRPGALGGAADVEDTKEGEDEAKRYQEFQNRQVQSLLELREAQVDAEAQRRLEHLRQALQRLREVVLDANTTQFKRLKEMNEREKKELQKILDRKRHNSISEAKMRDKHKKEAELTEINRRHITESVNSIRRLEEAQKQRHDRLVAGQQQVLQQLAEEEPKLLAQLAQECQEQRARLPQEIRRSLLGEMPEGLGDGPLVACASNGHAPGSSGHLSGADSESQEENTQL

inhibition, active:
CC(N=Cc1nc(-c2ccccc2)oc1O)c1ccccc1 (configuration not stated) 15.1%
O=C(c1ccc2c(c1)OCO2)N1CCNc2ccccc2C1 12.9%
CCn1c(/C=C/Nc2ccccc2)[n+](CC)c2ccc(C(=O)OCC(F)(F)F)cc21 13.1%
O=C(C1CCCO1)N1CCN(C(=S)Nc2cccc(Cl)c2)CC1 (configuration not stated) 12.1%
Oc1c(CN2CCCC2)cc(COCc2ccccc2)c2cccnc12 16.5%
COc1ccccc1/C=N\Nc1cc(C)nc(-n2nc(C)cc2C)n1 11.2%
Cc1cc2nc(SCCN3CCOCC3)[nH]c2cc1C 10.8%
CCc1c(Nc2ccccc2C)nc(N)[nH]c1=O 14.8%
CCOc1ccccc1C1CC(c2cccc(NS(C)(=O)=O)c2)=NN1C(=O)c1ccccc1 (configuration not stated) 13.2%
O=C(COc1ccc(Cl)cc1)N1CCN(c2cccc(C(F)(F)F)c2)CC1 13.8%

inhibition, inactive:
CCn1cc(C(=O)NCCC(=O)NCCO)c(=O)c2cc3c(cc21)OCO3 -11.8%
CO[C@@H]1CN(C)C(=O)c2cc(NC(=O)Nc3cc(F)ccc3F)ccc2OC[C@H](C)N(C(=O)c2ccccn2)C[C@@H]1C -2.49%
Cc1ccc2nc(-c3ccc(SCC(=O)Nc4cc(C)on4)nc3)[nH]c2c1 -55.5%
COCCCn1cc(CN2CC(N(C)C)CS2(=O)=O)nn1 (configuration not stated) -1.16%
Cc1cc(C(=O)OC(C)C(=O)Nc2cccc(S(=O)(=O)N3CCOCC3)c2)c(C)o1 (configuration not stated) 2.02%
Cc1c(C)c2ccc(OCC(=O)N3CCN(c4cccc(Cl)c4)CC3)cc2oc1=O -8.02%
COc1ccc(NC(=O)CCC(=O)N2CCN(S(=O)(=O)c3ccc(C)cc3)CC2)c(OC)c1 -5.05%
O=C(Nc1c(C(=O)N2CCCCC2)cnn1-c1ccccc1)c1ccco1 2.51%
CC(=O)c1c(C)[nH]c(C(=O)N2CCN(S(=O)(=O)c3ccc(F)c(F)c3)CC2)c1C -2.62%
CCc1cc2c(=O)c(-c3ccon3)c(N)oc2cc1OC -1.51%
CCCc1nc2ccccc2n1C(C)C(=O)NC(C)(C)C (configuration not stated) 1.17%
CC1(C(=O)NCc2ccco2)Cc2c(-c3ccc4c(c3)OCO4)ccnc2O1 (configuration not stated) -9.86%
CCc1c(Nc2ccccc2Cl)nc(N)[nH]c1=O 1.61%
CN(C(=O)c1cccc(NC(=O)Cc2cccc(NC(=O)C3CCCN(C(=O)C4CC4)C3)c2)c1)C1CCC1 (configuration not stated) 1.11%
CCOCCCNC(=O)C1(O)c2cc(Br)ccc2NC(=O)N1c1ccc(C)c(C)c1 (configuration not stated) 0.25%
OCC1OC(n2cnc3c(N4CCCC4)ncnc32)C(O)C1O (configuration not stated) -4.64%
COc1cc(OC)cc(C(=O)OCC(=O)Nc2sccc2C(N)=O)c1 -6.31%
CC(=O)C1=C(O)C(=O)N(c2cccnc2)C1c1ccc([N+](=O)[O-])cc1 (configuration not stated) 4.27%
CCOC(=O)c1cc2ccccc2n1CC(=O)c1ccccc1 -2.72%
CSCCC(NC(=O)COc1ccccc1)C(=O)N1CCN(c2cccc(C(F)(F)F)c2)CC1 (configuration not stated) -10.1%
COc1ccc(C(=O)NC2CC2)cc1OC1CCN(Cc2ccc(SC)cc2)CC1 -5.08%
O=C1CCN(Cc2ccccc2)CCN1[C@H](CSc1ccccc1)c1ccccc1 -6.78%
NNC(=O)C1CC(O)CN1S(=O)(=O)c1ccc(Cl)cc1 (configuration not stated) -6.44%
CCC(=O)c1ccc(OCC(=O)OCC(=O)N2CCc3ccccc3C2)cc1 -10.2%
Cn1c(SCC(=O)Nc2cccc(O)c2)nnc1-c1ccc(S(=O)(=O)N2CCOCC2)cc1 1.37%
C/C(CC(=O)Nc1cccc(C(F)(F)F)c1)=N\NC(=O)C(=O)NCC(C)C 2.01%
Cc1nnc(SCc2ccc(C(=O)c3ccc(Cl)cc3)o2)n1-c1ccccc1 0.27%
COc1ccc(C(=O)O)cc1S(=O)(=O)NCc1cccnc1 -3.06%
COCCNc1ccc(-c2n[nH]c(=O)c3ccccc23)cc1[N+](=O)[O-] -3.71%
COc1cc(OC)c(C(=O)N2CCCC2)cc1OC -8.68%
CC1Cc2ccccc2N1C(=O)Cn1cnc2ccccc2c1=O (configuration not stated) -1.51%
Cc1ccc(S(=O)(=O)N(CC(O)CN2CCCCC2)c2cccc([N+](=O)[O-])c2)cc1 (configuration not stated) -3.53%
Cc1cc(NS(=O)(=O)c2ccc(NC(=O)CSc3nnc(SCc4ccc(F)cc4)s3)cc2)nc(C)n1 -3.29%
COC(=O)c1cc(NC(=O)c2nn(C)c(=O)c3ccccc23)cc(C(=O)OC)c1 0.09%
CCOC(=O)C1C(c2ccc(OC)c(OC)c2)c2c([nH][nH]c2=O)CC1(C)O (configuration not stated) -7.78%
O=C(NC1CCCCN(Cc2ccc(Cl)cc2)C1=O)c1ccc(Br)cc1 (configuration not stated) -4.01%
CCN(CC(=O)Nc1ccc2c(c1)OCCO2)Cc1cc(=O)oc2cc(C)c(C)cc12 -6.71%
CCOC(=O)C1=CCC2C(=O)N(Cc3ccccc3)C(=O)C12 (configuration not stated) 0.58%
CCC(C(=O)NCCC(C)C)N(Cc1ccccc1Cl)C(=O)c1snc(C(N)=O)c1N (configuration not stated) -123%
CCCOc1cccc(C(=O)NCCCNC(=O)c2cccnc2)c1 -4.69%
O=S(=O)(O)c1cc2onnc2c2ccccc12 -11.7%
CCCNC(=O)NC(=O)COC(=O)CC(NC(N)=O)c1ccc(Cl)cc1 (configuration not stated) 0.66%
C=CCn1c(SCc2ccc(Cl)c(Cl)c2)nnc1C(CO)NC(=O)c1ccc(OC)cc1 (configuration not stated) 4.74%
Cc1cc(NC(=O)COc2ccccc2C#N)no1 -4.84%
CC1C(=O)Nc2ccccc2N1C(=O)c1c(F)cccc1F (configuration not stated) -2.5%
COc1cc(OC)c(-n2cc(-c3ccc(Cl)cc3)[nH]c2=O)cc1Cl 1.76%
CC(C)=CCN1CCN(Cc2cc3ccccc3[nH]2)CC1CCO (configuration not stated) -5.94%
